Structures are written as SMILES. The source made the active and inactive calls. Where a call stands in place of a potency, no number is given. Calls come from the whole dose curve.
Potency is the fitted concentration of half-maximal effect.

Acetylcholinesterase (Homo sapiens), sequence (P22303 whole entry, looked up): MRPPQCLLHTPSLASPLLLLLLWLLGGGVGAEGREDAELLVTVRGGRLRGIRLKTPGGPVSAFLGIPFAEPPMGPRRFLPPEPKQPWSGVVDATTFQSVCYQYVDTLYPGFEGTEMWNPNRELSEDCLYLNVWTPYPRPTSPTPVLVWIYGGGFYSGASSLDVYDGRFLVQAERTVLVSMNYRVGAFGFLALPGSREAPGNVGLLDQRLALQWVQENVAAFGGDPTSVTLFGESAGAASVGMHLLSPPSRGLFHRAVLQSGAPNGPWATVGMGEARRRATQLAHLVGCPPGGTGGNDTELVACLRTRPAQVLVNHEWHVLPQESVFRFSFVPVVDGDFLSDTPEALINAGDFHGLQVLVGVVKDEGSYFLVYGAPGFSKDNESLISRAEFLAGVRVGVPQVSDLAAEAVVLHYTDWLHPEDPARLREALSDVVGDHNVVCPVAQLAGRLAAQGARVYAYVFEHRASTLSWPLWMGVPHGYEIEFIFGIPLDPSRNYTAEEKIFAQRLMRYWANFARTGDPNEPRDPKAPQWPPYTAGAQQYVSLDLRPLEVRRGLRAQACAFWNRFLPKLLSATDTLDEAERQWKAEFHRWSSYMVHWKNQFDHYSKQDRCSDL

This experiment concerns the target Acetylcholinesterase (Homo sapiens) (UniProt P22303). Kind of experiment: Acetylcholinesterase (AChE) small molecule antagonists: enzyme-based qHTS assay (AID 1347397). Note: nearly all actives have a fitted effect of over 55% in size. The note with it: Potency: AChE enzyme activity inhibition; outcome: AChE enzyme activity inhibition; series mostly up to 115 µM. A digest of the protocol: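 Tox21 library chemicals are tested in qHTS format against recombinant human AChE. The enzyme, dispensed at 50 mU/mL, sits with compound for 30 min at room temperature. A DTNB–acetylthiocholine cocktail follows, and colour is read after 10 min.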
A general note: In qHTS, concentration-response curves come from the screen itself.
Consider `CN1CCC(=C2c3ccccc3CCc3sccc32)CC1`, for which the Potency result was “inactive”.
Same read-out and setting: the value for `CCCCCCCCCCCCCCCCCC[N+](C)(C)Cc1ccccc1` was 28.5 µM (active); that for `CCCCCCCCCCCCCCN(CCO)CCO` was “inactive”.
Turning to `Cc1cc(=O)oc2cc(N(C)C)ccc12`, the Potency result was “inactive”.
Turning to `O=S(=O)(O)c1cc(S(=O)(=O)O)c2ccc3c(S(=O)(=O)O)cc(S(=O)(=O)O)c4ccc1c2c43`, the activity change, negative = inhibition is -5.03% [at 23.6 µM] (inactive).
Turning to `CCOC(=O)CC#N`, the Potency result was “inactive”.
On the same count and under the same terms, the value for `S=c1[nH]c2ccccc2s1` was “inactive”; that for `COCCOc1cc2cc(C(=O)NC3CCN(C(C)C)CC3)n(CC(=O)Nc3ccc(Cl)cn3)c2cn1` was “inactive”.
Same read-out and setting: the entry for `CN1CCCCC1CCN1c2ccccc2Sc2ccc(S(C)=O)cc21` (stereo unspecified) is “inactive”.
In the case of `NC1(c2ccc(-c3nc4ccn5c(=O)[nH]nc5c4cc3-c3ccccc3)cc2)CCC1`, the Potency entry is “inactive”.
Consider `COc1ccc(-n2nc(C(F)F)cc2-c2ccc(S(C)=O)cc2)cc1` (stereo unspecified), for which the Potency entry was “inactive”.
The same measure, in the same setting: the entry for `Clc1ccc2c(c1)CCc1cccnc1C2=C1CCNCC1` is “inactive”; for `Nc1ccc(F)c([N+](=O)[O-])c1` it is “inactive”; for `c1ccc2c(c1)CCCC2C1=NCCN1` (stereo unspecified) it is “inactive”.
Take `CC1=CCC2C(C1)C2(C)C` (stereo unspecified): the Potency entry is “inactive”.
The same measure, in the same setting: the entry for `CCOC(=O)[C@H](CCc1ccccc1)N[C@H]1CS[C@H](c2cccs2)CN(CC(=O)O)C1=O` is “inactive”.
As to `O=C1c2ccccc2S(=O)(=O)N1CCCCN1CCN(c2ncccn2)CC1`, the Potency result is “inactive”.
As for `N#CC1(N)CCCCC1`, the Potency entry was “inactive”.
Same read-out and setting: the entry for `Cc1ccccc1C` is “inactive”; for `CCC(C)(C)C1CCC(=O)CC1` it is “inactive”; for `O=C(OCC(O)CO)c1ccccc1Nc1ccnc2cc(Cl)ccc12` (stereo unspecified) it is “inactive”.

Source of the values: PubChem BioAssay (Tox21).
